The whole screen tested about 57,000 sequences, of which about 4,100 (7.2%) were called active. Cut-off read from the data, not from the text of the source: active = GI50 up to about 1.1 µM and inactive = higher. These entries were drawn from the full list. Entries with a potency or affinity are not part of this list.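 Where inhibition never reached the appropriate level, the endpoint shown equals the highest concentration tested. Otherwise, values were interpolated linearly from a five-concentration, 48-hour dose response in 96-well plates. The concentration for 50% growth inhibition is given as GI50.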
test system: COLO 205; assay: NCI tumour cell line growth inhibition, 48 h

| Substance | GI50 [µM] |
| --- | --- |
| [Bis(aminomethyl)pentamethylenesilane]dichloropaltinum(II), CHEMBL2146202 | 2.07 |
| [Bis(aminomethyl)tetramethylenesilane]tetrachloropaltinum(IV), CHEMBL2146189 | 8.51 |
| [Bis(aminomethyl)dimethylsilane]dichloroplatinum (II), CHEMBL2146201 | 24.3 |
| cis-Bis[[(trimethylsilyl)methyl]amino]tetrachloroplatinum(IV), CHEMBL2146191 | 2.07 |
| [Bis(aminomethyl)tetramethylenesilane]dichloropaltinum(II), CHEMBL2146205 | 20.1 |
| [Bis(aminomethyl)pentamethylenesilane]tetrachloropaltinum(IV), CHEMBL2146204 | 1.53 |
| [Bis(aminomethyl)ethylmethylsilane]tetrachloroplatinum(IV), CHEMBL2146192 | 5.15 |
| mu-(1,7-nanodiamine-N,N')bis-(cis-aminedichloroplatimum (II)), CHEMBL2146215 | 6 |
| [Bis(aminomethyl)dimethylsilane]tetrachloroplatinum(IV), CHEMBL2146190 | 11.6 |
| [Bis(aminomethyl)diethylsilane]tetrachloroplatinum(IV), CHEMBL2146203 | 11.9 |
| CISPLATIN, CHEMBL11359 | 13.4 |
